Screen size: about 68,000 compounds; about 2,700 (4%) showed an effect of 50% or more. This is one part of a sample in which strong results are shown more often than they occur.

Experimental findings from ChEMBL document CHEMBL4513216, “Probing the Open Global Health Chemical Diversity Library for Multistage-Active Starting Points for Next-Generation Antimalarials” (ACS Infect Dis, 2020) are described below.

This assay relates to Plasmodium berghei. The assay can be described thus: Screen against P. berghei liver stage (PbLuc), transformed with Luciferase, at 2uM. The format is functional, HepG2. Particulars: tested at 2 uM.
For the compound `COCCNC(=O)CCNc1ccc(Cl)cn1`, the INHIBITION was 33.64%.

On to `CNC(=O)c1ccc(NC(=O)NC(C)c2cc(C)oc2C)cc1` (stereo unspecified), for which the INHIBITION came out at 50.59%.

Consider `COCC1CN(CCOc2ccc(Cl)cc2)Cc2c1cnn2C` (stereo unspecified), for which the INHIBITION was found to be -17.24%.

In the case of `Cc1ccccc1CN(CCN(C)C)Cc1ccc(O)c(C(=O)O)c1`, the INHIBITION stood at 56.76%. Under `CCn1ncc(CN2CCCC(n3c(=O)oc4ccccc43)C2)c1C` (stereo unspecified) stands -3.96%; under `COc1cccc(CC(=O)N2CCc3ncnc(C)c3CC2)c1`, 19.49%. With `O=S(=O)(c1cccs1)N1CCN(Cc2nc(-c3ccco3)cs2)CC1` the figure was 29.89%; with `CC(C)c1nn(CC(=O)N2CCCC2)c(=O)c2c1cnn2C(C)(C)C`, -10.09%.

With `CCc1nnc2n1CCN(C(=O)c1cc3c(F)cccc3[nH]1)C2`, the INHIBITION stood at 9.17%.

With `CNC(=O)c1cccnc1NCCOc1ccc(CC#N)cc1`, the INHIBITION stood at 54.29%. For `CN(Cc1cc(F)ccc1C#N)CC(C)(CO)CO`, the INHIBITION worked out at 55.36%. Regarding `O=C(CCc1cccc(F)c1F)N1CCCC(n2cncn2)C1` (stereo unspecified), the INHIBITION is reported as -19.35%. `CCOC(=O)N1CCN(C(=O)C2Cc3ccccc3CN2C)CC1` (stereo unspecified): the INHIBITION came out at -55.24%. Turning to `O=C(C1CCCOC1)N1CCCCc2ccccc21` (stereo unspecified), the INHIBITION came out at 16.09%. Regarding `CCOCCN1CCN(CC(=O)N2CCCC2)CC1CC` (stereo unspecified), the INHIBITION is on record as -9.17%. With `O=C(c1cscn1)N1C[C@@H]2C[C@@H](c3nnc(C4CC4)o3)O[C@@H]2C1`, the INHIBITION stood at -4.1%.

As for `CCN(Cc1cnn(C)c1)C[C@H]1CC[C@@H](Cc2ccc(OC)nc2)O1`, the INHIBITION came out at -6.22%. For `CC1CCN(C(=O)[C@H]2CC[C@@H]3[C@@H](CCN3Cc3nccs3)O2)CC1`, the INHIBITION is 53.46%.

Regarding `Cc1cnc(N2CCOC(C(=O)NCc3ccccc3)C2)s1` (stereo unspecified), the INHIBITION is recorded as 10.03%. Regarding `COc1cc(C2(C(=O)NCCn3ccnc3)CCCC2)ccc1C`, the INHIBITION is -64.32%. `O=C(c1cccc(F)c1)N1CCc2ncc(Cn3cccn3)n2CC1`: the INHIBITION is -39.07%. For the compound `COCC(O)CN1CCC(NC(=O)c2cccc(C)c2)CC1` (stereo unspecified), the INHIBITION stood at 2.32%.

As for `Cc1cc(C(F)(F)F)nc(CNC(=O)C2CCCCCN2C)n1` (stereo unspecified), the INHIBITION is on record as 20.77%. On to `CN1CCN(C(=O)c2n[nH]c3c2CN(C2CCOCC2)CC3)CC1`, for which the INHIBITION was 36.44%. Take `CCN(C(=O)CN(CC(N)=O)C(C)C)C1=CCCC1`: the INHIBITION is listed as 25.21%. Under `CSCCC(=O)N1CCN(CC(O)C(C)(C)C)CC1` (stereo unspecified) stands 32.1%; under `COc1cc2c(cc1C(=O)N1CC(c3ccncc3)C1)CCC2`, 51.96%; under `O=c1oc(-c2cccs2)nn1CC(O)c1ccccc1F` (stereo unspecified), 34.89%.

As to `Cc1nc(CN2CCC(O)(c3ccccc3F)CC2)c2ccccn12`, the INHIBITION amounted to 15.55%.

`COc1ccc(SC(C)C(=O)N2CCC(O)CC2)cc1` (stereo unspecified): the INHIBITION came out at -0.39%.

Take `CC(=O)N1CCC(Oc2ccc(C#N)cn2)CC1`: the INHIBITION is reported as -1.02%.

For the compound `O=C(CSc1ccccc1F)NS(=O)(=O)c1ccc2c(c1)OCCO2`, the INHIBITION is listed as 12.81%. For `O=C(NC1CC1)[C@H]1C[C@H]2OCC[C@H]2N(CC2CC2)C1`, the INHIBITION came to 28.49%. With `COCCN(Cc1ccoc1)S(=O)(=O)c1ccc(F)c(C)c1`, the INHIBITION was -10.1%.

On to `NC(=O)CN1C(=O)CO[C@H]2CN(Cc3ccccc3)C[C@H]21`, for which the INHIBITION is listed as 41.93%.

For the compound `CN(Cc1cccc(F)c1)C(=O)CN1CCOC(Cn2cccn2)C1` (stereo unspecified), the INHIBITION came out at 20.28%. `O=C(c1cnccn1)N1CC[C@H]2[C@H]1CCN2S(=O)(=O)C1CC1`: the INHIBITION is reported as -17.44%. With `O=C(C1CCCN(C2CCOCC2)C1)N1Cc2ccccc2C1` (stereo unspecified) the figure was -45.79%. With `CC/N=c1\nc(NCC)nc2n1C(O)(Nc1cc(Cl)ccc1Cl)CS2` (stereo unspecified) the figure was 28.5%; with `Cn1cccc1CN1CCC2(CCCN(C(=O)c3cccnc3)C2)CC1`, 61.08%; with `NC(=O)CCn1cc(CNCCCc2csc(N)n2)c2ccccc21`, 37.15%. On to `N#Cc1cccc(CN2CCn3cc(Cn4cccn4)nc3C2)c1`, for which the INHIBITION amounted to 21.42%.

Turning to `CC1(C)CN(C(=O)c2occc2COc2cccc(C#N)c2)CCO1`, the INHIBITION is reported as -0.41%. For the compound `CC(C)C(=O)NC1CC2(CCN(CC(=O)N(C)C)CC2)c2ccccc21` (stereo unspecified), the INHIBITION was -0.91%. As for `COc1ccnc(CN2CCCC(CCc3ccc(F)cc3)C2)c1OC` (stereo unspecified), the INHIBITION was found to be 58.03%.

`CCc1ncnc2c1CCN(S(=O)(=O)CC)CC2`: the INHIBITION turned out to be 1.81%. In the case of `CC[C@@H]1N(Cc2ccc(F)cc2)CCC[C@]12CCC(=O)N2CCOC`, the INHIBITION is recorded as 1.78%.

As for `CN(C)c1ccc(C(CNS(=O)(=O)c2cccs2)N2CCCC2)cc1` (stereo unspecified), the INHIBITION is listed as 14.19%. On to `CCc1cc(CNC(=O)N(C2CC2)C(C)c2ccco2)[nH]n1` (stereo unspecified), for which the INHIBITION is on record as 61.42%. Turning to `CC(CNC(=O)CCCn1cncn1)N1CCc2ccccc2C1` (stereo unspecified), the INHIBITION worked out at -48.63%. For `COc1cccc(OCCCc2cncc(C(N)=O)c2)c1`, the INHIBITION stood at 61.08%. Under `COc1ccc(CN2CCN(CC3CC3)[C@@H]3CS(=O)(=O)C[C@@H]32)cc1O` stands 7.93%.

As to `CN(Cc1ccc(F)cc1)C(=O)CN1CCOC(Cn2cncn2)C1` (stereo unspecified), the INHIBITION is reported as 2.08%.

Take `Cn1ncc2c1C(COCC1CC1)CN(Cc1nccs1)C2` (stereo unspecified): the INHIBITION amounted to -44.9%. Regarding `Cc1ccnn1CC(=O)N(C)Cc1cnn(-c2ccccc2)c1`, the INHIBITION is on record as 60.67%. In the case of `Cc1n[nH]c(C)c1CCCN(C)Cc1c[nH]nc1-c1ccc(F)cc1`, the INHIBITION is listed as -87.47%.

For `Cc1ccc(NS(=O)(=O)c2cc3c(c(C(=O)O)c2)OCCO3)c(F)c1`, the INHIBITION stood at 57.95%.

For the compound `O=C(c1cnc(OCC(F)(F)F)c(Cl)c1)N1CCc2ccc(O)cc2C1`, the INHIBITION came out at 64.2%. On to `c1ccc2cc(OCCN3CCn4c(nnc4C4CC4)C3)ccc2c1`, for which the INHIBITION is recorded as 18.31%.

Turning to `CCC(C)NC(=O)CS(=O)(=O)Cc1cc(C)ccc1C` (stereo unspecified), the INHIBITION is recorded as -10.29%. As for `CC(=O)NCCNC(=O)c1cnc2c(c1)nc(-c1ccccc1Cl)n2C`, the INHIBITION was -5.51%.

`N#Cc1cccnc1N1CCN(C(=O)c2cccs2)CC1`: the INHIBITION is reported as 23.76%.

With `CCCc1cc(C(=O)N(C)Cc2ccc(OC)c3ncccc23)n(C)n1`, the INHIBITION is 58.56%. Turning to `Cc1cc(N2CCCC(O)(CN(C)C)CC2)nc(-c2ccccc2)n1` (stereo unspecified), the INHIBITION is listed as 1.06%.

As for `Cc1ccn2ncc(C(=O)N3CCCC(n4ccnc4C)C3)c2n1` (stereo unspecified), the INHIBITION was 56.02%. In the case of `CCc1ccc(CCNc2ncnc3c2CCN(C(=O)C2CC2)C3)cc1`, the INHIBITION worked out at 55.66%. Under `CN(C)C(C(=O)N1CC(Oc2ccccc2F)C1)c1ccccc1F` (stereo unspecified) stands 19.07%. As to `CS(=O)(=O)NCCNc1ncnc2cccc(F)c12`, the INHIBITION is on record as 17.73%. Under `O=C(NCCN1CCOCC1)c1ccc(-c2ccc(F)cc2)nc1O` stands 58.75%. `N#Cc1cccc(CN2CCC3(CC(C(=O)NCC4CC4)=NO3)C2)c1` (stereo unspecified): the INHIBITION is 7.35%. In the case of `COc1ccc(-c2noc([C@@H]3C[C@@H](O)CN3C3CCOCC3)n2)cc1`, the INHIBITION worked out at 38.62%.

With `CN(C)C(=O)N1CCC2(CC1)CN(CC1CC1)CC21CCNC1=O` (stereo unspecified), the INHIBITION came out at 35.89%. As to `Cc1cnc2c(S(=O)(=O)NC(=O)C(C)OCC3CC3)cccc2c1` (stereo unspecified), the INHIBITION is 28.97%. Consider `CC(C)N1CCN(c2ccc3ccc(C(=O)NC4CCCC4)cn23)CC1`, for which the INHIBITION was 50.17%. As for `Cc1ccc(C(=O)N2C[C@H]3CNC[C@H]3C2)cn1`, the INHIBITION was -53.62%.

With `CS(=O)(=O)N1C[C@H]2CCCN(Cc3nccs3)[C@H]2C1`, the INHIBITION came out at 14.65%.
